Source: PubChem BioAssay (NCI)
The panel holds about 83,000 compounds, 20% with a hit somewhere; the sample as a whole holds those more often.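 48-hour exposure, single concentration, 96-well plates; percent growth endpoint where 0 means no net growth. Active: below 10.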 Values without a mark were called inactive. Active and inactive are the calls of the source.

system: IGROV1 ovarian; assay: NCI-60 one-dose screen, 48 h (100 = growth as untreated, 0 = no growth, -100 = all killed); conditions: 10 µM unless noted

Going from CCNc1cc2c(cc1Br)-c1ccccc1C2=O to CCOC(=O)Nc1ccc2c(c1)/C(=N\NC(=S)NC)c1ccccc1-2, the growth rises from 82% to 100%.

Going from Cn1cc(-c2noc(-c3cn(C)c4ncccc34)n2)c2cc(Cl)ccc21 to COc1ccc2c(c1)c(-c1noc(-c3cn(C)c4ncc(F)cc34)n1)cn2C, the growth falls from 99.8% to 69.6%.

Compared with N#Cc1ccc(-c2ccc(COc3ccc(CC4SC(=O)NC4=O)cc3)cc2)cc1 (centres undefined), COc1ccc(C(=O)CSc2nccc(Nc3ccc(C(=O)O)cc3)n2)cc1 is higher in growth: 68.4% for the first, 91.8% for the second.

Compared with O=C(N[C@@H]1CCCc2ccccc21)[C@H](CCC(=O)N1CCN(C2CCCCC2)CC1)N1C(=O)[C@@H](N2C(=O)OC[C@@H]2c2ccccc2)[C@H]1/C=C/c1ccccc1, CC(C)C1=NOC(=O)C1=Cc1cn(-c2ccco2)nc1-c1ccccc1 is higher in growth: 49.3% for the first, 90.2% for the second.

Compared with CCOC(=O)/C(C#N)=C(\C)CCc1ccccc1, CCN(CCO)CCC(=O)c1ccc([N+](=O)[O-])cc1 is higher in growth: 81.2% for the first, 108% for the second.

Compared with CCOC(=O)COc1c(C)cc(SSc2cc(C)c(OCC(=O)OCC)c(C)c2)cc1C, COc1ccc(/C=C(/C(=O)c2ccc(Cl)cc2)C(=O)C(F)(F)F)cc1 is lower in growth: 96.5% for the first, 96% for the second.

For O=[N+]([O-])c1cccc(N=NNc2cccc([N+](=O)[O-])c2)c1, the growth was 125%.

With O=C(NCCCCCCCNC(=O)OCc1ccc2c(Cl)cc(Cl)c(O)c2n1)OCc1ccc2c(Cl)cc(Cl)c(O)c2n1 the growth was -86.2% (active).
